# Measured values from PubChem BioAssay (Tox21).
# Records with an inconclusive call do not appear. Entries that show only a call come without a potency. Values without a mark were called inactive. Activity calls are given as the source filed them. Calls follow the shape of the dose curve; as a rule, active = well fitted cell-killing curve with a large enough effect in the repeat runs; inconclusive = weak or mixed curves, or effect the other way; inactive = no such curve, though single readings can be large or run the other way.
# Test: qHTS assay to identify small molecule antagonists of the sonic hedgehog signaling (Shh) pathway - cell viability counter screen (AID 1259367); also: nearly all actives have a fitted effect of over 55% in size
# Settings: NIH/3T3 Gli1-Luc viability, CellTiter-Fluor, 24 h; series mostly up to 92.4 µM
# From the text: National Center for Advancing Translational Sciences [NCATS]
# NIH Chemical Genomics Center [NCGC]
# U.S. Environmental Protection Agency [EPA]
# National Institutes of Environmental Health Sciences [NIEHS]
# National Toxicology Program [NTP]
# U.S. Food and Drug Administration [FDA]
# The sonic hedgehog (Shh) pathway is essential for normal embryonic development. Dysregulation of the Shh pathway can cause severe developmental defects in organs. Therefore chemicals that interfere with the pathway are potential developmental toxicants. A cell line designated 3T3Gli1-Luc (DMB/OARSA/CFSAN/FDA, Laurel, MD), a NIH/3T3 derived clone containing stably integrated Gli1-Luc reporter is used to detect chemical interference of the Shh pathway, by changes in the expression of the firefly Luc gene under the control of the Gli1 transcriptional response element. This cell line was used to screen Tox21 libraries for identifying and prioritizing the potential developmental toxicants that interfere Shh pathway. Conditioned medium-stimulated mode was used to screen for chemicals inhibiting Shh signaling. The cytotoxicity of the compounds was tested in parallel by measuring the cell viability using CellTiter-Fluor assay system (Promega, Madison, WI) in the same wells.
# Tox21 Assay Protocol Summary:
# 3T3 Gli1-Luc cells were dispensed at 2,000 per well in 5uL of culture medium into white solid bottom 1536-well plates (Greiner Bio-One, Monroe, NC) using a Multidrop Combi (Thermo Scientific, Waltham, MA) dispenser. The assay plates were incubated at 37 C and 5% CO2 for 4hr, and then 23nL of compounds dissolved in DMSO and positive control were transferred using a Pintool station (Wako, San Diego, CA). The compound transfer was followed by the addition of 1ul conditioned medium or assay buffer using two separate tips of Flying Reagent Dispenser (FRD, Aurora Discovery, San Diego, CA). The assay plates were incubated at 37C and 5% CO2 for 24hr. For viability read, after 23hr of compound treatment, 1uL of CellTiter-Fluor reagent (Promega Corporation, Madison, WI) was added to each well of the assay plates using Flying Reagent Dispenser (FRD, Aurora Discovery, San Diego, CA) and incubated the assay plates at 37C for 1hr. The fluorescence signal was quantified using a ViewLux plate reader (Perkin Elmer, Shelton, CT).
# Potency is read from the fitted curve at half-maximal effect.
Structure (SMILES),Potency,"viability change, negative = cytotoxic"
CC1(C)S[C@@H]2[C@H](NC(=O)C(C(=O)O)c3ccccc3)C(=O)N2[C@H]1C(=O)O (stereo not given in full),inactive,–
COc1nc(C)nc(NC(=O)NS(=O)(=O)c2ccccc2OCCCl)n1,inactive,–
Cc1ccc(C(C)C)cc1O,inactive,–
CC(C)S,inactive,–
COc1ccc2nc(NC(=O)Nc3ccccc3)sc2c1,inactive,–
O=C(CCCl)NCc1ccccc1,inactive,–
FC(F)(F)C(Cl)(Cl)Cl,inactive,–
CC/C=C\CCOC(=O)C(C)C,inactive,–
CC(C)Nc1nc(N)nc(Cl)n1,inactive,–
O=c1[nH]cnc2c1ncn2[C@@H]1O[C@H](CO)[C@@H](O)[C@H]1O,inactive,–
CCCCNc1cc(C(=O)O)cc(S(N)(=O)=O)c1Oc1ccccc1,inactive,–
Cc1ncc(CO)c(CN)c1O,inactive,–
CCCCCOc1ccc(C2SC(=O)NC2=O)cc1OCC (stereo not given),inactive,–
C1CSCCS1,inactive,–
CN(CCCN1c2ccccc2CCc2ccccc21)CC(=O)c1ccc(Cl)cc1,inactive,–
C=CCCC=C,inactive,–
COc1cc(N)c(Cl)cc1C(=O)NC1CCN(Cc2ccccc2)CC1,inactive,–
CN1CCN(c2c(F)cc3c(=O)c(C(=O)O)cn4c3c2SCC4)CC1,inactive,–
NC(=O)Cc1cccc(C(=O)c2ccccc2)c1N,inactive,–
CCCCC(CC)COC(=O)COc1cc(Cl)c(Cl)cc1Cl (stereo not given),inactive,–

Structure (SMILES),Potency,"viability change, negative = cytotoxic"
CC(C)NCC(O)COc1ccc(CCOCC2CC2)cc1 (stereo not given),inactive,–
Cc1ccc(C)c(N)c1,inactive,–
CCN(CC)CC1CCCCN1CC(=O)N1c2ccccc2C(=O)Nc2cccnc21 (stereo not given),inactive,–
CC(=O)O[C@H]1CC[C@@]2(C)C(=CC[C@@H]3[C@@H]2CC[C@]2(C)C(C(C)=O)=CC[C@@H]32)C1,inactive,–
Cc1cc2c(s1)Nc1ccccc1N=C2N1CCN(C)CC1,5.31 µM (active),–
CCCNC(C)C(=O)Nc1c(C)csc1C(=O)OC (stereo not given),inactive,–
O=C(C(Cl)Cl)N1CCOC12CCCCC2,inactive,–
NC/C=C/C(=O)O,inactive,–
Cc1nnc(SCC2=C(C(=O)O)N3C(=O)[C@@H](NC(=O)Cn4cnnn4)[C@H]3SC2)s1,inactive,–
O=C(O)CN(CCN(CC(=O)O)CC(=O)O)CCN(CC(=O)O)CC(=O)O,–,-7.04% [at 19 µM]
OCCN(CCO)CCN(CCO)CCO,inactive,–
CCCNC(C)(C)COC(=O)c1ccccc1,inactive,–
O=C1CCCc2ccccc21,inactive,–
O=C1CCCCCCCCCCC(=O)OCCO1,inactive,–
CCCCNc1ccc(C(=O)OCCN(CC)CC)cc1,inactive,–
c1ccc(CN(CC2=NCCN2)c2ccccc2)cc1,inactive,–
CC(=O)N[C@@H](CC(C)C)C(=O)O,inactive,–
CCOc1ccc(NC(N)=O)cc1,inactive,–
O=Cc1ccc(F)c(Br)c1,inactive,–
NS(=O)(=O)c1cc(-c2nn[nH]n2)c(NCc2cccs2)cc1Cl,inactive,–
